Screening data from PubChem.
MPTP inh – blocks calcium-induced mitochondrial swelling; isolated mouse mitochondria, Ca2+ swelling absorbance, 30 min; inhibition, % at 10 µM; 360,000 tested, 1.4% active; AID 602449;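 active means inhibition of 50% or more, scaled per plate between neutral and stimulator controls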;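 further: 0% = DMSO wells given calcium and 100% = 1 mM EGTA wells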
ADAM10 inh – inhibitors of human ADAM10. O14672. 370,000 tested, 0.62% active. recombinant ADAM10, EDANS/DABCYL FRET peptide cleavage, 3 h. inhibition, % at 7 µM. AID 720582;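 active means inhibition above a per-campaign cutoff equal to the mean of compounds falling between control-based bounds plus 3 SD, cut at about 20% in these data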;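 further: 0% = DMSO wells while the 100% control is not disclosed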
ADAM17 inh – inhibitors of human ADAM17; P78536; recombinant ADAM17, EDANS/DABCYL FRET peptide cleavage; inhibition, % at 6.95 µM; 370,000 tested, 0.83% active;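 active means inhibition above the mean of compounds lying between control limits plus 3 SD, set per campaign, cut at about 8.5% in these data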;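 further: 0% = DMSO-only wells as the low control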
KLK7 zymogen act – proKLK7 (human) activation, primary screen; P49862; AID 652039; purified proKLK7, EDANS-DABCYL substrate fluorescence; 100% is mature enzyme control, 0% vehicle; 370,000 tested, 0.9% active; activation, % at 7 µM;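 active means activation above the mean of all tested compounds plus 3 SD, computed per campaign excluding outliers beyond control limits, cut at about 13% in these data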
Target sequence (P49862 whole entry, looked up): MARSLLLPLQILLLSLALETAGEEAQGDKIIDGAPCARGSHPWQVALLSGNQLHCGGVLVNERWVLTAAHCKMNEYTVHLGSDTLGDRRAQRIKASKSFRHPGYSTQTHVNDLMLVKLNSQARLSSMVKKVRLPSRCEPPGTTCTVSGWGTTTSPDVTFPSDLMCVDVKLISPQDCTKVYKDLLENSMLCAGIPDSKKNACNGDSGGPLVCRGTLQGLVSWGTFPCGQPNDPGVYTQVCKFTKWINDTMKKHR
Pemphigus Ab inh – inhibitors of pemphigus antibody binding to human desmoglein-3; 310,000 tested, 0.48% active; binding (percent of control), % at 10 µM; DSG3-coupled beads, scFv-anti-DSG3-GFP binding, flow cytometry; active compounds read low; AID 588358;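 active means binding more than 3 SD below its plate's average and above zero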;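 further: hits lower antibody fragment binding to DSG3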
rCAG binder – molecules binding r(CAG) RNA repeats; inhibition, % at 3 µM; r(CAG) RNA repeat, TO-PRO-1 dye displacement fluorescence; 370,000 tested, 1.3% active;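 active means inhibition above the plate cutoff, the mean of all test compounds on that plate plus 3 SD, cut at about 35% in these data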;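 further: 0% = DMSO alone and 100% = 100 µM mitoxantrone as full dye displacement; higher means more dye released from RNA so lower well fluorescence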
MPTP counter – membrane potential counter-screen of mitochondrial pore inhibitors | isolated mitochondria, Rhodamine 123 fluorescence | AID 624504 | 5,000 tested, 78% active | shares compounds with MPTP inh | inhibition, % at 10 µM; in the data active means inhibition above about 22%;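 further: 0% = DMSO vehicle and 100% = positive control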
MPTP swell DR – MPTP inhibition, dose response swelling confirmation; shares compounds with MPTP inh; isolated mitochondria swelling, absorbance; IC50, µM; 780 tested, 58% active; AID 651561; in the data active means IC50 below about 20 µM
MPTP cs DR – counter-screen for mitochondrial permeability transition pore inhibitors, dose response. 780 tested, 49% active. shares compounds with MPTP inh. isolated mitochondria counterscreen, fluorescence read-out. IC50, µM. AID 651564; in the data active means IC50 below about 80 µM
* hit, by the source's call; x = no result given. An excerpt weighted towards active compounds, which were near 4.7% of everything screened.

SMILES	MPTP inh	ADAM10 inh	ADAM17 inh	KLK7 zymogen act	Pemphigus Ab inh	rCAG binder	MPTP counter	others
C#CCOCCOCCOCCNc1nc(N2CCN(C(=O)[C@H]([C@@H](C)CC)n3cc([C@@H](N)CC(C)C)nn3)CC2)nc(N2CCN(C(=O)[C@H](CCCCN)n3cc([C@@H](N)C(C)CC)nn3)CC2)n1 (some centres undefined)	76*	x	x	x	107	x	-16	MPTP swell DR=2.4*;MPTP cs DR=>80
COC(=O)Cc1cc(=O)n2[nH]c(C)nc2n1	-1	-1	-3	1	x	-5	x
CS(=O)(=O)c1ccccc1C(=O)Nc1ccccc1Cc1ccccc1	-1	2	-4	0	x	-1	x
CSc1nc2ccc(NS(=O)(=O)c3ccc4c(c3)OCCO4)cc2s1	55*	9	0	0	113	8	101*
O=C(Nc1ccc(OCC(F)(F)C(F)F)c(C(F)(F)F)c1)c1ccccc1O	106*	-15	-2	-3	x	29	77*
COc1ccc(NCC(=O)Nc2ccc(C#N)cc2)cc1Cl	76*	8	2	-1	94	14	84*
CCCCN(C(=O)c1ccc(C)o1)c1c(N)n(CC(C)C)c(=O)[nH]c1=O	-1	-5	-2	0	x	1	x
CC(=O)c1ccc(OCc2ccc(C(=O)c3ccccc3)cc2)cc1	94*	5	1	0	115	-1	94*
C[C@H](NC(=O)c1nc[nH]c1C(=O)NCC(=O)OCc1ccccc1)C(=O)OCc1ccccc1	-1	12	6	1	98	-5	x
CCCCNc1ccc2c(c1)OC[C@@H](CC(C)C)NS2(=O)=O	x	-1	-1	0	x	1	x
N#CC1=C(SCC(=O)NC23CC4CC(CC(C4)C2)C3)NC(=O)C(C#N)C12CCCCC2 (centres undefined)	80*	-7	-2	0	106	15	87*
COc1ccc(CCNC(=O)c2cc(-c3cc(Cl)cc(Cl)c3)oc2C)cc1	77*	1	-4	0	98	0	21*
S=C(Nc1cccc(Br)c1)c1ccccc1	53*	9	6	0	85	1	71*
CCN1CCN(CCCNC(=O)CCc2nc(-c3ccc(OC)cc3)no2)CC1	4	0	1	0	84	-4	x
CC(C)(c1ccccc1)c1ccc(OCCCNCCO)cc1	94*	-7	-4	0	107	6	-9	MPTP swell DR=5.9*;MPTP cs DR=>80
COc1ccccc1Nc1nc(-c2c(C)nc3ncccn23)cs1	71*	-9	-11	-2	102	1	50*
CCCN1CCN(C(=O)c2cc(COc3ccc4ncccc4c3)on2)CC1	86*	-19	-8	1	93	1	56*
CN(C)S(=O)(=O)c1cccc(NC(=S)Nc2ccc(Cl)cc2Cl)c1	90*	-1	-1	0	97	7	93*
CCCOc1ccc(C(=O)NC(=S)NNC(=O)c2c(-c3ccccc3)noc2C)cc1	69*	6	-1	-1	111	19	9
Cc1csc2c(N3CCN(C(=S)Nc4ccc(C(F)(F)F)cc4)CC3)ncnc12	97*	10	1	0	112	2	92*
Cc1c(/C=N/NC(=O)c2ccccc2O)c2ccccn2c1C(=O)c1ccc(F)cc1	98*	-8	0	-1	80	7	56*
CCCNC(=O)C[C@@H]1C[C@@H]2c3cc(NS(=O)(=O)c4ccc(OC)cc4)ccc3O[C@@H]2[C@@H](CO)O1	0	-7	-4	1	105	0	x
Clc1ccc(Nc2ncnc3ccc(Br)cc23)cc1	87*	-13	-3	5	127	4	87*
Cc1cc(C)nc(/N=C(\N)Nc2ccc(OCCC(C)C)cc2)n1	100*	9	-3	-1	123	20	91*
COc1ccc(CN2C[C@@]3(O)CC[C@@H](O)[C@@H](OC)[C@@H]3[C@@](C)(O)[C@@H]2CC=C(C)C)cc1	x	-5	0	0	x	-2	x
SMILES	MPTP inh	ADAM10 inh	ADAM17 inh	KLK7 zymogen act	Pemphigus Ab inh	rCAG binder	MPTP counter	others
COc1ccc2oc(C(=O)OCC(=O)NC3(C#N)CCCC3)c(C)c2c1	0	-277	-87	-3	106	-1	x
Cc1c(C)c2c(OCC(=O)NCc3ccco3)cc3c(c2oc1=O)CCC(C)(C)O3	0	-272	-64	-2	x	-2	x
Cc1cc([N+](=O)[O-])ccc1NC(=O)Nc1ccccc1F	93*	-3	5	0	84	5	92*
Cn1cc(S(=O)(=O)N2CCc3ccccc32)cc1C(=O)NC(C)(C)C	50*	1	-1	0	101	1	80*
O=C(NNS(=O)(=O)c1ccc(F)cc1F)C1Cc2c(ccc3ccccc23)O1 (centres undefined)	73*	5	-2	-1	x	14	52*
CCN(CC)C(=O)C1=C(C)N(CCCN2CCCC2=O)C(=O)C(CC(=O)NC(c2ccccc2)c2ccccc2)C1 (centres undefined)	-1	-7	-2	0	105	0	x
Cc1ccccc1NC(=O)c1sc(NC(=O)COc2ccccc2)c(C#N)c1C	54*	0	-1	-1	103	6	75*
O=c1[nH]c(NNC(=S)NC2CCCCC2)nc2c1C1(CCCC1)Cc1ccccc1-2	4	-22	-8	1	108	11	x
C/C(CC(=O)Nc1ccc(Cl)c(C(F)(F)F)c1)=N\NC(=O)c1cccc(O)c1	2	-1	-1	-1	119	4	x
Cc1ccc2c(CN3CCN(Cc4ccccc4)CC3)cc(=O)oc2c1	-1	2	-4	0	106	-8	x
COc1ccc(CC(=O)NNC(=O)COc2ccc(Cl)cc2C)cc1S(=O)(=O)N1CCOCC1	0	0	0	0	x	2	x
CCOC(=O)Cn1c(S(=O)(=O)Cc2ccc(F)cc2)nc(-c2ccccc2)c1-c1ccccc1	0	3	2	0	93	3	x
Clc1cccc(Nc2ncnc3ccc(Br)cc23)c1	91*	-9	-2	1	104	3	74*
CC(C)CC1NC(=O)c2ccc(Cl)cc2-n2c1nc1ccc(F)cc1c2=O (centres undefined)	x	3	-4	0	x	-2	x
Cc1cccc(C)c1-n1c(SCC(=O)NCc2ccco2)nc2ccccc2c1=O	-2	-6	-5	0	98	2	x
CCSc1nc2sc3c(c2c(=O)n1C1CCCCC1)CCN(C)C3	50*	-36	-19	-1	132	2	30*
